Laboratory results taken from PubChem BioAssay AID1851 (National Center for Advancing Translational Sciences (NCATS), 2009).
About 5,800 (36%) of roughly 16,000 compounds were called active. Inconclusive results (about 23%) are left out. Calls come from the whole dose curve; as a rule, active = well fitted curve in the direction sought with a large enough effect; inconclusive = small, poorly fitted or top-dose-only effect, or effect the other way; inactive = no such curve, though single readings can be large or run the other way. The list shows a part of the results.

Target: Cytochrome P450 2C19 (Homo sapiens) (UniProt P33261)
Sequence (P33261 whole entry, looked up): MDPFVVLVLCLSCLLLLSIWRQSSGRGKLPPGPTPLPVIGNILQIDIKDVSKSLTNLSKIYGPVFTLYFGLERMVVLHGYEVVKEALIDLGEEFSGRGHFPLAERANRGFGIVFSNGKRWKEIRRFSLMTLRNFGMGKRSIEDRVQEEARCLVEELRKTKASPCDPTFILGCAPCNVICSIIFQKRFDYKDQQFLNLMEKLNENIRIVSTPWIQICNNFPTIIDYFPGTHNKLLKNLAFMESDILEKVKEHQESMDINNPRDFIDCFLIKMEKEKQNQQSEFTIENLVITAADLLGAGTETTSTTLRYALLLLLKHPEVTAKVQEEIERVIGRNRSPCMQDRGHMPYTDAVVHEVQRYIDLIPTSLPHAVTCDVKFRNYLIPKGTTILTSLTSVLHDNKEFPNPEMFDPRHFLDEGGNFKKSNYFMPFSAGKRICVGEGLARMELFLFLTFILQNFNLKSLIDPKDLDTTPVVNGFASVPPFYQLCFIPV
Assay: Cytochrome panel assay with activity outcomes
Settings: recombinant CYP, pro-luciferin dealkylation, luminescence, p450-cyp2c19; series mostly up to 57.1 µM
% is set by controls: 0 for no effect and ±100 for the full control effect.

| SMILES | activity, negative = inhibition | AC50 |
| --- | --- | --- |
| CCN(CC)CCc1nc(-c2ccccc2)no1 |  | inactive |
| CCCCSc1nc(C)cc(C)c1S(=O)(=O)c1ccccc1C |  | 0.562 µM (active) |
| CCc1nnc(NC(=O)c2c(C)nn(-c3ccccc3)c2Cl)s1 |  | 20 µM (active) |
| COC(=O)c1nnn(Cc2ccccc2)c1N |  | inactive |
| O=C(O)[C@H]1[C@H](C(=O)O)[C@H](C(=O)O)C[C@@H]1C(=O)O | 24.8% [at 11.4 µM] (inactive) |  |
| O=C(CN(Cc1ccccc1)S(=O)(=O)c1ccc2c(c1)OCCO2)N/N=C/c1ccc(F)cc1 |  | 3.98 µM (active) |
| CC1(C)CCC=[N+]1[O-] |  | inactive |
| CN1CCN(C2=Cc3ccccc3Oc3ccc(Cl)cc32)CC1 |  | 3.98 µM (active) |
| COC(=O)c1nn(-c2ccccc2)c(-c2ccccc2)c1C(=O)c1ccccc1 |  | 8.91 µM (active) |
| CCc1ccccc1NC(=O)C(C)n1nc([N+](=O)[O-])c(Br)c1C (stereo not drawn) |  | 2.51 µM (active) |
| CCN(CCCNC(=O)CC(C(=O)N1CCc2ccccc21)n1ccnc1)c1ccccc1 (stereo not drawn) |  | 0.562 µM (active) |
| Cc1ccc(-n2ncc(N(C)C)c(Cl)c2=O)cc1 |  | inactive |
| COC(=O)C/C=C\[C@@H](C)[C@@H](/C=N\O[C@@H](C)c1cc(-c2c(C)cc(C)cc2C)no1)NS(=O)(=O)c1ccc(C)cc1 |  | 3.16 µM (active) |
| COc1ccc(C(=O)c2cnc3ccccc3c2-c2ccccc2)cc1 |  | 5.01 µM (active) |
| COc1cc2nc(SCc3ccc(Cl)cc3Cl)n(Cc3cccs3)c(=N)c2cc1OC |  | 2.51 µM (active) |
| Cc1nc2ccc(S(=O)(=O)NC(CC(C)C)C(=O)O)cc2s1 (stereo not drawn) |  | inactive |
| C/C(=N\N1CCN(C2c3ccccc3-c3ccccc32)CC1)c1ccncc1 |  | 3.16 µM (active) |
| Cc1cc(C)n2c(SCC(=O)N(C)C3CCS(=O)(=O)C3)nnc2n1 (stereo not drawn) |  | inactive |
| Cc1ccc2nc(NC(=O)CSCC(=O)OCC(=O)c3ccc(Br)cc3)sc2c1 |  | 8.91 µM (active) |
| C=CCSc1nc(C)cc(/C=C\c2ccccc2)c1C#N |  | 5.62 µM (active) |
| CC(C)(C)N1C(=O)[C@H]2[C@@H]3[C@H](O)[C@H](O)CC(=O)[C@H]3CC[C@H]2C1=O | -4.03% [at 11.4 µM] (inactive) |  |

| SMILES | activity, negative = inhibition | AC50 |
| --- | --- | --- |
| CCOC(=O)c1ccccc1OCc1cc(/C=N/n2cnnc2)ccc1OC |  | 0.794 µM (active) |
| O=C(OCC#CCSc1nnc(-c2cccc3ccccc23)o1)c1ccco1 |  | 3.16 µM (active) |
| CCNc1ncc2nc(-c3ccc(OC)cc3)c(=O)n(CCOC)c2n1 |  | inactive |
| FC(F)(F)c1ccccc1-c1nc(NCc2cccnc2)c2ccccc2n1 |  | 3.98 µM (active) |
| CN(C)C(=O)c1ccc(-c2cc(NCc3cccnc3)ncn2)cc1 |  | inactive |
| c1ccc2c(c1)ncn2-c1ncnc2sc3c(c12)CCCC3 |  | 8.91 µM (active) |
| CCn1cc(-c2nnnn2-c2ccc(Cl)cc2)c(=O)c2ccccc21 |  | 17.8 µM (active) |
| CO[C@]1(NC(=O)C2SC(=C(C(N)=O)C(=O)O)S2)C(=O)N2C(C(=O)O)=C(CSc3nnnn3C)CS[C@H]21 (stereo partly drawn) |  | inactive |
| Cn1cc(C(=O)c2ccc(Cl)cc2Cl)cc1C(=O)O |  | inactive |
| COc1ccc(-c2cc(C3CCN(c4cc(Cl)nc(N)n4)CC3)[nH]n2)cc1 |  | 3.16 µM (active) |
| Cc1noc(C)c1C(=O)N1CCC[C@@]2(CCN(Cc3nccs3)C2)C1 |  | inactive |
| Cc1cccc(NC(=O)Cn2c(=O)oc3ccccc32)c1 |  | 3.16 µM (active) |
| COCCn1c(=O)cnc2cnc(Oc3ccc(OC)cc3)nc21 |  | inactive |
| Cc1cccc(C(=O)NCN2CCN(c3ccccc3C#N)CC2)c1 |  | inactive |
| O=C(O)CCC(=O)Nc1ccc2ccccc2c1 | -18.3% [at 11.4 µM] (inactive) |  |
| CC(=O)N1CCC2(CC1)CN(Cc1ccccc1)C2 |  | inactive |
| Cn1c(=O)c(-c2ccc(Cl)cc2)nc2cnc(N3CCOCC3)nc21 |  | inactive |
| O=C(NCCN1CCN(Cc2ccccc2)CC1)C1CC(=O)N(C2CCCC2)C1 (stereo not drawn) |  | inactive |
| Nc1ccc(-c2sc(N)nc2-c2ccccc2)cc1 |  | 7.94 µM (active) |
| Oc1cc(O)cc(/C=C\c2ccc(O)c(O)c2)c1 |  | inactive |
| COCCn1c(=O)c(-c2ccc(Cl)cc2)nc2cnc(Nc3ccccc3)nc21 |  | inactive |

| SMILES | activity, negative = inhibition | AC50 |
| --- | --- | --- |
| Cc1cc(N2CCN(C)CC2)nc2ccc(NC(=O)CCC(=O)NCc3ccco3)cc12 |  | inactive |
| COc1cc(O)c2c(O)c3c(c4c2c1[C@@]1(C4)C(C)=CCCC1(C)C)[C@H](O)[C@@]1(O)CC(=O)C(C(N)=O)=C(O)[C@]1(O)C3=O |  | 2.51 µM (active) |
| Cc1nc2cnc(N(C)C)nc2n(C)c1=O |  | inactive |
| COc1ccc2[nH]cc(CCNc3ncncc3-c3ccccc3Cl)c2c1 |  | 0.0631 µM (active) |
| O=C(CCN1C(=O)c2ccccc2C1=O)Oc1ccc2ccccc2c1 |  | inactive |
| CN(C)C[C@H]1CCC[C@@H](CN(C)C)C1=O | 19.2% [at 11.4 µM] (inactive) |  |
| COc1ccccc1-c1nnc(SCc2nc3ccccc3s2)n1C |  | 2.24 µM (active) |
| CON/C=C(\C=Nc1ccccc1)c1ncc(C(F)(F)F)cc1Cl |  | 3.55 µM (active) |
| O=C(c1cnccn1)N1CCC[C@@]2(CCN(c3ccncc3)C2)C1 |  | inactive |
| Cc1[nH]c(N)nc(=S)c1CCCNc1ccccc1 |  | 2 µM (active) |
| Cc1nc2c(C(=O)N3CCOCC3)cnn2c(C)c1Cc1ccc(Cl)cc1 |  | 2.24 µM (active) |
| O=[N+]([O-])c1ccc(/C=N/n2c(COc3ccccc3)n[nH]c2=S)cc1 |  | 11.2 µM (active) |
| O=C(Cc1ccccc1)N/N=C/c1ccccc1OCc1ccc(Cl)cc1 |  | 4.47 µM (active) |
| CC/C=C\CC[C@H](O)C1=CCCCC1=O | 13.3% [at 11.4 µM] (inactive) |  |
| Cc1nn(C)cc1CNC(=O)CCC(=O)O |  | inactive |
| O=C(O)[C@@H](O)c1ccc(F)cc1 | 10.1% [at 11.4 µM] (inactive) |  |
| O=C(O)CN1CCN(Cc2ccc(F)cc2Cl)C1=O |  | 5.01 µM (active) |
| Nc1ccn([C@@H]2CC[C@H](CO)O2)c(=O)n1 |  | inactive |
| COc1ccccc1CN1CC2(CCN(C(=O)c3cnccn3)CC2)C1 |  | inactive |
| N#Cc1c(N)nc2c(c1-c1cccc(O)c1)CCCCCC2 |  | 7.08 µM (active) |
| O=C(N/N=C/c1ccc([N+](=O)[O-])s1)c1ccccc1Br |  | 28.2 µM (active) |
